This is an account of results in PubChem BioAssay (NCI).

Some test systems named below: HCT-15 colon; HT29 colon; SNB-75 CNS; SNB-19 CNS; U251 CNS; PC-3 prostate; SK-MEL-5 melanoma; UACC-62 melanoma; LOX IMVI melanoma; SK-MEL-28 melanoma; SK-MEL-2 melanoma; EKVX NSCLC; UO-31 renal; TK-10 renal; ACHN renal; CAKI-1 renal; A498 renal; CCRF-CEM leukemia; MOLT-4 leukemia; SN12C renal.
What all share (test): NCI-60 one-dose screen, 48 h (100 = growth as untreated, 0 = no growth, -100 = all killed)
What all share (conditions): 10 µM

Molecules are shown by their SMILES. The panel holds about 83,000 compounds, 20% with a hit somewhere; the sample as a whole holds those more often.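 Plates (96-well) were seeded with cells, treated with compound at one concentration, and incubated for 48 hours before percent growth was determined.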 Unmarked numbers belong to inactive results. Activity calls are given as the source filed them. Rule for the calls: active = growth percent below 10; inactive = the rest.

Regarding `O=C(Nc1ccc(F)c(Cl)c1)c1cc(-c2ccc(F)cc2F)ccc1O`, the growth in the assay with HCT-15 colon is -18.7% (active); in the assay on HT29 colon, 26.8%; with SNB-75 CNS it was -20.9% (active); with SNB-19 CNS, 13%; with U251 CNS, 11.5%; with PC-3 prostate, 1.28% (active). In addition, the growth in the assay on SK-MEL-5 melanoma is -90.6% (active); with UACC-62 melanoma, -54.6% (active); with LOX IMVI melanoma, -57.2% (active); in the assay with SK-MEL-28 melanoma, -16.2% (active); in the assay with SK-MEL-2 melanoma, -69.2% (active); with EKVX NSCLC, -5.82% (active). The growth with UO-31 renal was -5.93% (active); in the assay with TK-10 renal, 19.1%; in the assay on ACHN renal, -13.4% (active); in the assay on CAKI-1 renal it was -18.2% (active); in the assay on A498 renal it was -21% (active); in the assay with CCRF-CEM leukemia, 0.694% (active). The growth with MOLT-4 leukemia was -21.1% (active).

For the compound `Cc1ccc(-c2cc(-c3cc4ccccc4nc3Cl)[nH]c(=S)n2)cc1`, the growth in the assay on HCT-15 colon was 30.2%; in the assay with HT29 colon, 43.3%; in the assay on SNB-75 CNS, 66.2%; with SNB-19 CNS, 71.1%; with U251 CNS, 71.8%; in the assay with PC-3 prostate, 53.1%. The growth with SK-MEL-5 melanoma is -11% (active); in the assay on UACC-62 melanoma, 21.5%; in the assay with LOX IMVI melanoma, 53.6%; in the assay on SK-MEL-28 melanoma, 47.4%; in the assay with SK-MEL-2 melanoma, 11.8%; in the assay with EKVX NSCLC it was 50%. The growth with SN12C renal was 63.8%; in the assay on TK-10 renal it was 107%; in the assay on ACHN renal, 46.5%; with CAKI-1 renal, 61.5%; with A498 renal, 79.5%; with CCRF-CEM leukemia it was 33.2%. The growth with MOLT-4 leukemia was 17.5%.

With `COc1cc(/C=C/C(=O)c2cc(OC)c(OC)c(OC)c2)ccc1Oc1nc(Nc2ccc(F)cc2)nc(N(C)C)n1`, the growth in the assay on HCT-15 colon was -40.3% (active); with HT29 colon, -50.9% (active); in the assay on SNB-75 CNS, -64.8% (active); in the assay with SNB-19 CNS, -46.7% (active); in the assay with U251 CNS it was -72.9% (active); in the assay with PC-3 prostate it was -20% (active). Besides, the growth was -76.2% (active) with SK-MEL-5 melanoma; -80.7% (active) with UACC-62 melanoma; -72.1% (active) with SK-MEL-28 melanoma; -49.4% (active) in the assay on SK-MEL-2 melanoma; 20.6% in the assay with EKVX NSCLC; -89.3% (active) with SN12C renal. Also, the growth in the assay on UO-31 renal was -100% (active); in the assay with TK-10 renal, 28.6%; in the assay with ACHN renal, -82.3% (active); in the assay with CAKI-1 renal, 11.5%; in the assay on A498 renal, -1.01% (active); in the assay on CCRF-CEM leukemia, 3.77% (active). In the assay on MOLT-4 leukemia, the growth is 4.87% (active).

Regarding `COc1ccc2c3nc4cc(C)c(C)cc4nc3n(CCN(C)C)c2c1`, the growth with HCT-15 colon was 1.95% (active); with HT29 colon it was 31.4%; in the assay on SNB-75 CNS it was 21.5%; in the assay on SNB-19 CNS it was 9.9% (active); in the assay with U251 CNS, -73.1% (active); in the assay with PC-3 prostate, 21.2%. Besides, the growth in the assay with SK-MEL-5 melanoma is -80.7% (active); in the assay on UACC-62 melanoma, 3.37% (active); with SK-MEL-28 melanoma, -63.9% (active); in the assay on SK-MEL-2 melanoma, -4.58% (active); in the assay with EKVX NSCLC, 12.6%; in the assay with SN12C renal it was -15.6% (active). Further, the growth in the assay on UO-31 renal was -67.2% (active); in the assay with TK-10 renal, 15.6%; in the assay with ACHN renal it was -64% (active); in the assay with CAKI-1 renal, -67.5% (active); in the assay on A498 renal, 65.4%; in the assay on CCRF-CEM leukemia, 20.1%. In addition, the growth in the assay with MOLT-4 leukemia is 4.84% (active).

For `COc1ccc(OC)c(/C=N/NC(=O)c2ccc3nc(-c4ccc(Cl)cc4)[nH]c3c2)c1`, the growth is 41.8% in the assay on HCT-15 colon; 79.7% in the assay on HT29 colon; 72.8% with SNB-75 CNS; 54.3% in the assay with SNB-19 CNS; 74.3% with U251 CNS; 41.5% in the assay with PC-3 prostate. The growth in the assay on SK-MEL-5 melanoma is 31.2%; with UACC-62 melanoma it was 75.7%; in the assay with LOX IMVI melanoma, 65.4%; in the assay on SK-MEL-28 melanoma, 85.4%; with SK-MEL-2 melanoma, 103%; with EKVX NSCLC, 57.5%. Moreover, the growth with UO-31 renal was 68%; with TK-10 renal it was 89.1%; in the assay with ACHN renal, 46.9%; in the assay with CAKI-1 renal it was 61.6%; in the assay on A498 renal it was 43.8%; with CCRF-CEM leukemia, 43.9%. For the same compound, the growth with MOLT-4 leukemia is 41.1%.

Regarding `CC(=O)Nc1ccc(-n2cnc3cc(-c4ccc(NS(C)(=O)=O)cc4)ccc32)cc1`, the growth in the assay with HCT-15 colon was 32.4%; with HT29 colon, 34.2%; in the assay on SNB-75 CNS, 35.6%; in the assay with SNB-19 CNS, 61.1%; in the assay on U251 CNS it was 59.8%; with PC-3 prostate it was 62.8%. In addition, the growth is 69.5% in the assay with SK-MEL-5 melanoma; 54.7% in the assay on UACC-62 melanoma; 85.3% in the assay with SK-MEL-28 melanoma; 73.2% with SK-MEL-2 melanoma; 61% in the assay on EKVX NSCLC; 46.3% in the assay with SN12C renal. Besides, the growth is 32.1% in the assay on UO-31 renal; 83.7% in the assay on TK-10 renal; 52.3% in the assay with ACHN renal; 17.5% in the assay with CAKI-1 renal; 86.5% in the assay on A498 renal; 36.1% with CCRF-CEM leukemia. In addition, the growth in the assay on MOLT-4 leukemia is 24.5%.

Take `COc1cc(/C=N/NC(=O)c2ccc3nc(-c4ccc(Cl)cc4)[nH]c3c2)cc(OC)c1OC`: the growth is 55.7% in the assay on HCT-15 colon; -50.2% (active) with HT29 colon; -47.5% (active) in the assay on SNB-75 CNS; -94.1% (active) in the assay on SNB-19 CNS; -86.6% (active) in the assay on U251 CNS; -41.6% (active) in the assay on PC-3 prostate. The growth was -82.6% (active) with SK-MEL-5 melanoma; -76.7% (active) in the assay on UACC-62 melanoma; -81.1% (active) in the assay with LOX IMVI melanoma; -87.9% (active) in the assay with SK-MEL-28 melanoma; -17.3% (active) with SK-MEL-2 melanoma; 9.25% (active) with EKVX NSCLC. In addition, the growth is 58.9% with UO-31 renal; 37.4% in the assay with TK-10 renal; 30.1% in the assay on ACHN renal; 2.87% (active) in the assay with CAKI-1 renal; -31.1% (active) with A498 renal; -4.37% (active) with CCRF-CEM leukemia. In addition, in the assay with MOLT-4 leukemia, the growth was 3.96% (active).

With `COc1ccc(NC(=O)Nc2ccc(OCC(=O)N=Nc3c(O)[nH]c4ccc([N+](=O)[O-])cc34)cc2)cc1`, the growth is 106% with HCT-15 colon; 95.2% in the assay with HT29 colon; 72.4% in the assay on SNB-75 CNS; 40.4% with SNB-19 CNS; 25% with U251 CNS; 81.9% in the assay with PC-3 prostate. Further, the growth in the assay with SK-MEL-5 melanoma was 96%; with UACC-62 melanoma, 104%; with SK-MEL-28 melanoma, 115%; in the assay with SK-MEL-2 melanoma it was 89.4%; with EKVX NSCLC, 83.7%; in the assay on SN12C renal, 72.5%. In addition, the growth with UO-31 renal is 94.3%; with TK-10 renal, 113%; in the assay on ACHN renal, 102%; with CAKI-1 renal, 92.5%; in the assay with A498 renal, 101%; in the assay with CCRF-CEM leukemia it was 93.7%. For the same compound, in the assay with MOLT-4 leukemia, the growth was 100%.
